Inconclusive results are not listed. A structure can be active in one record and inactive in another. Activity calls are given as the source filed them. The call rests on the fitted dose curve; in most records, active means well fitted cell-killing curve with a large enough effect in the repeat runs; inconclusive means weak or mixed curves, or effect the other way; inactive means no such curve, though single readings can be large or run the other way.
Experiment: qHTS assay to identify small molecule antagonists of the glucocorticoid receptor (GR) signaling pathway - cell viability counter screen (AID 720693); further: nearly all actives have a fitted effect of over 55% in size
Conditions: GR-bla HeLa viability, CellTiter-Glo luminescence, 18 h, with 5 nM dexamethasone present; series mostly up to 58.5 µM; viability change, negative = cytotoxic: at the top concentration
On the % scale 0 is the no-effect control and ±100 the full control effect.

| SMILES | viability change, negative = cytotoxic | Potency |
| --- | --- | --- |
| C[C@H]1NCc2cc(-c3ccc4c(=O)c(C(=O)O)cn(C5CC5)c4c3OC(F)F)ccc21 | 2.29% (inactive) | – |
| Cl[Si](Cl)(c1ccccc1)c1ccccc1 | -16.9% [at 78.9 µM] (inactive) | – |
| CC(C)CCCCCOC(=O)CCS | 11.2% (inactive) | – |
| COCCOc1cc2cc(C(=O)NC3CCN(C(C)C)CC3)n(CC(=O)Nc3ccc(Cl)cn3)c2cn1 | 5.51% (inactive) | – |
| Nc1nc(-c2ccccc2)cs1 | -1.23% (inactive) | – |
| CCCCCCCCCCCC(=O)OCC(C)OC(=O)CCCCC(=O)O (configuration not stated) | 0.526% (inactive) | – |
| Cc1cc(C(C)(C)C)cc(C)c1CC1=NCCN1 | 1.7% [at 27 µM] (inactive) | – |
| O=S(=O)(O)c1ccc(Nc2nc(Nc3ccc(/C=C/c4ccc(Nc5nc(Nc6ccc(S(=O)(=O)O)cc6)nc(N(CCO)CCO)n5)cc4S(=O)(=O)O)c(S(=O)(=O)O)c3)nc(N(CCO)CCO)n2)cc1 | 0.266% (inactive) | – |
| CCC(COC(=O)CCS)(COC(=O)CCS)COC(=O)CCS | 5.58% (inactive) | – |
| COc1cccc(OC)c1C(=O)O | 1.88% (inactive) | – |
| CCOC(=O)NNc1ccc(N(CC)CC(C)O)nn1 (configuration not stated) | 4.04% (inactive) | – |
| C1CCC(SSC2CCCCC2)CC1 | 9.4% (inactive) | – |
| CC(C)(C)CC(C)(C)c1ccc(Nc2ccc(C(C)(C)CC(C)(C)C)cc2)cc1 | -8.5% [at 7.04 µM] (inactive) | – |
| C=CCCC(=O)/C=C/C1C(C)=CCCC1(C)C (configuration not stated) | -4.79% (inactive) | – |
| Cc1c(F)c(N2CCNC(C)C2)cc2c1c(=O)c(C(=O)O)cn2C1CC1 (configuration not stated) | -13.2% (inactive) | – |
| ClCCl | -0.92% (inactive) | – |
| COc1ccc(-c2coc3cc(O)ccc3c2=O)cc1 | 5.52% (inactive) | – |
| CC(C)Cn1cnc2c(N)nc3ccccc3c21 | -8.72% (inactive) | – |

| SMILES | viability change, negative = cytotoxic | Potency |
| --- | --- | --- |
| CN(C)Cc1ccccc1O | -2.66% (inactive) | – |
| c1ccc(SSc2ccccc2)cc1 | 0.729% [at 78.9 µM] (inactive) | – |
| Cc1nc2n(c(=O)c1CCN1CCC(c3noc4cc(F)ccc34)CC1)CCCC2 | 12.8% (inactive) | – |
| Nc1ccc(Oc2ccc(Cl)cc2)cc1 | -7.15% (inactive) | – |
| C[Si](Cl)(c1ccccc1)c1ccccc1 | -11.6% (inactive) | – |
| O=C(Nc1ccc2c(O)c(N=Nc3ccc(N=Nc4ccc(S(=O)(=O)O)cc4)cc3)c(S(=O)(=O)O)cc2c1)c1ccccc1 | -4.16% (inactive) | – |
| S=C([S-])NCCNC(=S)[S-].S=C([S-])NCCNC(=S)[S-].[Mn+2].[Zn+2] | 23% (inactive) | – |
| COC(=O)c1ccccc1OC | 3.08% (inactive) | – |
| CCC(=O)C(=O)CC | -15.2% [at 78.9 µM] (inactive) | – |
| Cc1ccc(-c2ccccc2)cc1 | -0.429% (inactive) | – |
| OC1CCCc2ccccc21 (configuration not stated) | 23.2% [at 78.9 µM] (inactive) | – |
| CC(N=C(NC#N)Nc1ccncc1)C(C)(C)C (configuration not stated) | -10.3% (inactive) | – |
| OC1CCC(C2CCCCC2)CC1 (configuration not stated) | 3.45% (inactive) | – |
| CCN(CCN)c1cccc(C)c1 | – | inactive |
| CCCNCCC | 0.586% [at 78.9 µM] (inactive) | – |
| CNc1ccc([N+](=O)[O-])cc1 | -0.235% (inactive) | – |
| CCC(C)(CCC(C)C)C(=O)[O][Sn]([CH3])([CH3])[O]C(=O)C(C)(CC)CCC(C)C (configuration not stated) | -1.9% (inactive) | – |
| Cc1cc(C(C)(C)C)c(O)c(C)c1Cn1c(=O)n(Cc2c(C)cc(C(C)(C)C)c(O)c2C)c(=O)n(Cc2c(C)cc(C(C)(C)C)c(O)c2C)c1=O | -2.81% (inactive) | – |

Experiment: qHTS assay for identifying genotoxic compounds that show differential cytotoxicity against isogenic chicken DT40 cell lines with known DNA damage response pathways - wild type cell line (AID 743012); further: nearly all actives have a fitted effect of over 60% in size; further: potency means the concentration at half of the fitted maximal effect
Conditions: DT40 wild type chicken cells viability, CellTiter-Glo, 40 h; series mostly up to 68.4 µM; activity change, negative = cytotoxicity: at the top concentration
In short: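 300 wt DT40 cells/well; cpd (DMSO) pintool-transferred after ~0.5 h at 37 C/5% CO2; 40 h incubation; CellTiter-Glo added, 30 min RT; luminescence read.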

| SMILES | activity change, negative = cytotoxicity | Potency |
| --- | --- | --- |
| CC(C)CCCCCOC(=O)CCS | 6.77% (inactive) | – |
| Nc1nc(-c2ccccc2)cs1 | -8.69% (inactive) | – |
| Cc1cc(C(C)(C)C)cc(C)c1CC1=NCCN1 | -23.5% [at 31.4 µM] (inactive) | – |
| CCC(COC(=O)CCS)(COC(=O)CCS)COC(=O)CCS | 6.97% (inactive) | – |
| C1CCC(SSC2CCCCC2)CC1 | -0.266% (inactive) | – |
| C=CCCC(=O)/C=C/C1C(C)=CCCC1(C)C (configuration not stated) | -13.2% (inactive) | – |
| Cc1c(F)c(N2CCNC(C)C2)cc2c1c(=O)c(C(=O)O)cn2C1CC1 (configuration not stated) | 26.8% (inactive) | – |
| CC(C)Cn1cnc2c(N)nc3ccccc3c21 | -22.9% (inactive) | – |
| Cc1nc2n(c(=O)c1CCN1CCC(c3noc4cc(F)ccc34)CC1)CCCC2 | – | 9.44 µM (active) |
| Nc1ccc(Oc2ccc(Cl)cc2)cc1 | -1.32% (inactive) | – |
| C[Si](Cl)(c1ccccc1)c1ccccc1 | -7.51% (inactive) | – |
| O=C(Nc1ccc2c(O)c(N=Nc3ccc(N=Nc4ccc(S(=O)(=O)O)cc4)cc3)c(S(=O)(=O)O)cc2c1)c1ccccc1 | -29.7% (inactive) | – |
| Cc1ccc(-c2ccccc2)cc1 | -2.06% (inactive) | – |
| OC1CCCc2ccccc21 (configuration not stated) | 15.1% [at 95 µM] (inactive) | – |
| OC1CCC(C2CCCCC2)CC1 (configuration not stated) | -29.2% (inactive) | – |
| CCN(CCN)c1cccc(C)c1 | – | 69.2 µM (active) and inactive |
| CCC(C)(CCC(C)C)C(=O)[O][Sn]([CH3])([CH3])[O]C(=O)C(C)(CC)CCC(C)C (configuration not stated) | – | 54.5 µM (active) |

Experiment: qHTS assay for identifying genotoxic compounds that show differential cytotoxicity against isogenic chicken DT40 cell lines with known DNA damage response pathways - Rev3 mutant cell line (AID 743014); further: nearly all actives have a fitted effect of over 55% in size; further: potency means the concentration at half of the fitted maximal effect
Conditions: chicken DT40 Rev3-/- viability, CellTiter-Glo, 40 h; series mostly up to 68.4 µM; activity, negative = cytotoxicity: at the top concentration

| SMILES | activity, negative = cytotoxicity | Potency |
| --- | --- | --- |
| C[C@H]1NCc2cc(-c3ccc4c(=O)c(C(=O)O)cn(C5CC5)c4c3OC(F)F)ccc21 | 1.8% (inactive) | – |
| Cl[Si](Cl)(c1ccccc1)c1ccccc1 | 4.37% [at 95 µM] (inactive) | – |
| COCCOc1cc2cc(C(=O)NC3CCN(C(C)C)CC3)n(CC(=O)Nc3ccc(Cl)cn3)c2cn1 | -23.1% (inactive) | – |
| CCCCCCCCCCCC(=O)OCC(C)OC(=O)CCCCC(=O)O (configuration not stated) | -16.3% (inactive) | – |
| O=S(=O)(O)c1ccc(Nc2nc(Nc3ccc(/C=C/c4ccc(Nc5nc(Nc6ccc(S(=O)(=O)O)cc6)nc(N(CCO)CCO)n5)cc4S(=O)(=O)O)c(S(=O)(=O)O)c3)nc(N(CCO)CCO)n2)cc1 | 0.793% (inactive) | – |
| COc1cccc(OC)c1C(=O)O | -12.1% (inactive) | – |
| CCOC(=O)NNc1ccc(N(CC)CC(C)O)nn1 (configuration not stated) | – | 23.7 µM (active) |
| CC(C)(C)CC(C)(C)c1ccc(Nc2ccc(C(C)(C)CC(C)(C)C)cc2)cc1 | 3.12% [at 8.53 µM] (inactive) | – |
| ClCCl | 1.69% (inactive) | – |
| COc1ccc(-c2coc3cc(O)ccc3c2=O)cc1 | – | 30.6 µM (active) |
| CN(C)Cc1ccccc1O | -6.87% (inactive) | – |
| c1ccc(SSc2ccccc2)cc1 | – | 27.5 µM (active) |
| S=C([S-])NCCNC(=S)[S-].S=C([S-])NCCNC(=S)[S-].[Mn+2].[Zn+2] | – | 33.5 µM (active) |
| COC(=O)c1ccccc1OC | -15.7% (inactive) | – |
| CCC(=O)C(=O)CC | – | 28.5 µM (active) |
| CC(N=C(NC#N)Nc1ccncc1)C(C)(C)C (configuration not stated) | 0.333% (inactive) | – |
| CCCNCCC | 7.89% [at 95 µM] (inactive) | – |
| CNc1ccc([N+](=O)[O-])cc1 | – | 68.7 µM (active) |
| Cc1cc(C(C)(C)C)c(O)c(C)c1Cn1c(=O)n(Cc2c(C)cc(C(C)(C)C)c(O)c2C)c(=O)n(Cc2c(C)cc(C(C)(C)C)c(O)c2C)c1=O | 0.755% (inactive) | – |

— PubChem BioAssay (Tox21)
